The results in this text go back to ChEMBL document CHEMBL2218924, “A broad activity screen in support of a chemogenomic map for kinase signalling research and drug discovery” (Biochem J, 2013).

Molecules are shown by their SMILES.

Assay [1] deals with T1, Testis-specific serine/threonine-protein kinase 1 (Homo sapiens) (UniProt Q9BXA7).
T1 sequence (whole entry): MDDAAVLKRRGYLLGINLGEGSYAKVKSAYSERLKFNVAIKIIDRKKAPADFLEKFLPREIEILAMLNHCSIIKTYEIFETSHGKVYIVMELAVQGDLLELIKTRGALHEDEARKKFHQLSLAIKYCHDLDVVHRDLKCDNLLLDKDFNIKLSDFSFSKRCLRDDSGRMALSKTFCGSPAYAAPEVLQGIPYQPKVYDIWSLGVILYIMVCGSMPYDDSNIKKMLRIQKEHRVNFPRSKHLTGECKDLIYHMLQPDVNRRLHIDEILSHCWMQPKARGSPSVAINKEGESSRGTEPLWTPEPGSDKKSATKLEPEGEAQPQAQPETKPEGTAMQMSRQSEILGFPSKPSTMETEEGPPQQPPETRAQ
Conditions: at 1 µM.

The target of assay [2] is T1, Testis-specific serine/threonine-protein kinase 1 (Homo sapiens). To be noted: at 10 µM.
In assay [3] the target is T2, Testis-specific serine/threonine-protein kinase 2 (Homo sapiens) (UniProt Q96PF2).
T2 sequence (whole entry): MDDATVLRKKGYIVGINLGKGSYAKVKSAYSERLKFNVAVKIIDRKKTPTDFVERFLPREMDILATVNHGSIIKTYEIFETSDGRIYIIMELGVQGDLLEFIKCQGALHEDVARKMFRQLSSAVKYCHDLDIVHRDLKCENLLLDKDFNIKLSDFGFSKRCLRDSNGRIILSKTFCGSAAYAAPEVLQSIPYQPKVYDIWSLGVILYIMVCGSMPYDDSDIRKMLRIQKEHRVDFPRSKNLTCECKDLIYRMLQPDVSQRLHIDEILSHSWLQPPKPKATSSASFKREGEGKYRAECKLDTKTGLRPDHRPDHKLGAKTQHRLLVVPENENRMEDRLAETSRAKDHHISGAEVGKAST
Conditions: at 10 µM.

Assay [4] has as its target T3, Tyrosine-protein kinase Tec (Homo sapiens) (UniProt P42680).
T3 sequence (whole entry): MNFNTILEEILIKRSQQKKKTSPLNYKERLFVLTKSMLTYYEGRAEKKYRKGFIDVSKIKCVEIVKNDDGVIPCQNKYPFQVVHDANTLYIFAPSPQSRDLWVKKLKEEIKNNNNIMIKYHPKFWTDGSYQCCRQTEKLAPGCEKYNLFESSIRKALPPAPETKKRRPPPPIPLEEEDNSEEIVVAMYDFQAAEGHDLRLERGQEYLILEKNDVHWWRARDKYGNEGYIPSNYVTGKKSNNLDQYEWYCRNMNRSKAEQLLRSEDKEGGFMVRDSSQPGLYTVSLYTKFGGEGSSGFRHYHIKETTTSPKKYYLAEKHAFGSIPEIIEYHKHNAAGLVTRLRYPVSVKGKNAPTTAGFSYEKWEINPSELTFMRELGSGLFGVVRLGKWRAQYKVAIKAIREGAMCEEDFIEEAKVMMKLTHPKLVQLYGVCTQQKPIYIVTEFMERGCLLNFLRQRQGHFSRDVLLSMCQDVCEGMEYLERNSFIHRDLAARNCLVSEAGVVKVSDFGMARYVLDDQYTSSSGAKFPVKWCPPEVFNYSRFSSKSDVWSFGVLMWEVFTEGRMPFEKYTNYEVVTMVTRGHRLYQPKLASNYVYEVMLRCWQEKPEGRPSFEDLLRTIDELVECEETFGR
To be noted: at 1 µM.

Assay [5] concerns the target T3, Tyrosine-protein kinase Tec (Homo sapiens). To be noted: at 10 µM.
In assay [6] the target is Angiopoietin-1 receptor (Homo sapiens) (UniProt Q02763). To be noted: at 1 µM.
Chain of Angiopoietin-1 receptor (Homo sapiens) (Q02763 whole entry): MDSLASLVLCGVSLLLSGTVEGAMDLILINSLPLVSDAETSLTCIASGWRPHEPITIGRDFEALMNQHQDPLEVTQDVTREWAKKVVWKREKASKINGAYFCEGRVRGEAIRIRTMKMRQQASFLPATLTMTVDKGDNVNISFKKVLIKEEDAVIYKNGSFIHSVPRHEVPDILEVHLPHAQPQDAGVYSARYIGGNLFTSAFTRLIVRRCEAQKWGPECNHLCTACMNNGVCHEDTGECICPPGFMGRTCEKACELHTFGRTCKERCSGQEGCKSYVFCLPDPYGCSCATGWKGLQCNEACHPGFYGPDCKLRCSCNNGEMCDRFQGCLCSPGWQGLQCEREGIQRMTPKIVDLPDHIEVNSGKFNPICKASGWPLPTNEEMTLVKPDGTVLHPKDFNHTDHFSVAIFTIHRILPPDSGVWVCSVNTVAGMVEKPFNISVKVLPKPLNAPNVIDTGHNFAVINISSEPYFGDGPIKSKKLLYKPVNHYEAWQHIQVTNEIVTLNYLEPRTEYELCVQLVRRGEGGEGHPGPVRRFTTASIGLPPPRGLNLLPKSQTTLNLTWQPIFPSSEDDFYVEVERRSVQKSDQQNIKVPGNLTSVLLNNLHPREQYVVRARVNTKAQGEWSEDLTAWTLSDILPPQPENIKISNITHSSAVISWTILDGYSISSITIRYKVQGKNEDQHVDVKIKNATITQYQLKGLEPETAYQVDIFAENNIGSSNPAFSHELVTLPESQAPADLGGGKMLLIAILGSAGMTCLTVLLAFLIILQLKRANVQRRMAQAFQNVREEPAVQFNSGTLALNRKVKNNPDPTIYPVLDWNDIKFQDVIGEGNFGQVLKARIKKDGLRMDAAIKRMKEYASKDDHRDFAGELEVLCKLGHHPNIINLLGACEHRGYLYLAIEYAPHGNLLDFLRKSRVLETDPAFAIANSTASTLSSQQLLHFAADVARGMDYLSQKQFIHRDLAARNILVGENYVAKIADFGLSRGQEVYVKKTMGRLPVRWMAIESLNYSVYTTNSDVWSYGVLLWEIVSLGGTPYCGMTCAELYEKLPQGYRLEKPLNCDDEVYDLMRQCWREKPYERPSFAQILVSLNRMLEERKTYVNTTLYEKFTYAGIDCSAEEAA
Assay [7] has the same target. To be noted: at 10 µM.
Assay [8] has as its target High affinity nerve growth factor receptor (Homo sapiens) (UniProt P04629). To be noted: at 1 µM.
Assay [9] has the same target. Conditions: at 10 µM.
The target of assay [10] is T4, Tyrosine-protein kinase TXK (Homo sapiens) (UniProt P42681).
T4 sequence (whole entry): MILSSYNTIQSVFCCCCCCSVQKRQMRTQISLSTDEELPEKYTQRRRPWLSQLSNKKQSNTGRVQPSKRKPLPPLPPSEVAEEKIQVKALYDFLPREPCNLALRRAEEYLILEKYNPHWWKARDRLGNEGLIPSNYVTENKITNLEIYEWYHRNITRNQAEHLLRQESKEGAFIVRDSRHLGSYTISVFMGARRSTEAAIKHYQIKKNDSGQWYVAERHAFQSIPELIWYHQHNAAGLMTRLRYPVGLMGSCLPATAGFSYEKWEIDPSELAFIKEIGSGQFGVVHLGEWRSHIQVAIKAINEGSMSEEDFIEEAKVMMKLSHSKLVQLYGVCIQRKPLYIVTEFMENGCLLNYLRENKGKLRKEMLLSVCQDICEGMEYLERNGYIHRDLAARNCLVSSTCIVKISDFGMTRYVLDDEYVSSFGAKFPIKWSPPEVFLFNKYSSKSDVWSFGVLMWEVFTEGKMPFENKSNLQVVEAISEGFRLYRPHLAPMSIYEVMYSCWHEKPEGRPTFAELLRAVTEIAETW
To be noted: at 1 µM.

Assay [11] concerns the target T4, Tyrosine-protein kinase TXK (Homo sapiens). Conditions: at 10 µM.
Assay [12] deals with T5, Serine/threonine-protein kinase ULK3 (Homo sapiens) (UniProt Q6PHR2).
T5 sequence (whole entry): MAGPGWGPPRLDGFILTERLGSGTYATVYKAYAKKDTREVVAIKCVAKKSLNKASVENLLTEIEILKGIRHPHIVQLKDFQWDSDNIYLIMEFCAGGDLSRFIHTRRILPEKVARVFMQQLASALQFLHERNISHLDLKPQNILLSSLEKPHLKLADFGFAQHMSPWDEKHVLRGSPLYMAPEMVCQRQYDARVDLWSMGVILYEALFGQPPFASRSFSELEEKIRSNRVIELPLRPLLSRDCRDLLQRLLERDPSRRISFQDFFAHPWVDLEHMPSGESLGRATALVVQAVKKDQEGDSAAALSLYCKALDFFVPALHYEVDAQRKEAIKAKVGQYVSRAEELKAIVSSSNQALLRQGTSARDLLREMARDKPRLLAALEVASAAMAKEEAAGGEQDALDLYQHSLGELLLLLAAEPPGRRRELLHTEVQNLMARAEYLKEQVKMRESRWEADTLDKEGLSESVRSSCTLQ
Conditions: at 1 µM.

Assay [13] addresses T5, Serine/threonine-protein kinase ULK3 (Homo sapiens). To be noted: at 10 µM.
Assay [14] addresses Serine/threonine-protein kinase WNK2 (Homo sapiens) (UniProt Q9Y3S1). To be noted: at 1 µM.
The target in assay [15] is T6, Serine/threonine-protein kinase ULK2 (Homo sapiens) (UniProt Q8IYT8).
T6 sequence (whole entry): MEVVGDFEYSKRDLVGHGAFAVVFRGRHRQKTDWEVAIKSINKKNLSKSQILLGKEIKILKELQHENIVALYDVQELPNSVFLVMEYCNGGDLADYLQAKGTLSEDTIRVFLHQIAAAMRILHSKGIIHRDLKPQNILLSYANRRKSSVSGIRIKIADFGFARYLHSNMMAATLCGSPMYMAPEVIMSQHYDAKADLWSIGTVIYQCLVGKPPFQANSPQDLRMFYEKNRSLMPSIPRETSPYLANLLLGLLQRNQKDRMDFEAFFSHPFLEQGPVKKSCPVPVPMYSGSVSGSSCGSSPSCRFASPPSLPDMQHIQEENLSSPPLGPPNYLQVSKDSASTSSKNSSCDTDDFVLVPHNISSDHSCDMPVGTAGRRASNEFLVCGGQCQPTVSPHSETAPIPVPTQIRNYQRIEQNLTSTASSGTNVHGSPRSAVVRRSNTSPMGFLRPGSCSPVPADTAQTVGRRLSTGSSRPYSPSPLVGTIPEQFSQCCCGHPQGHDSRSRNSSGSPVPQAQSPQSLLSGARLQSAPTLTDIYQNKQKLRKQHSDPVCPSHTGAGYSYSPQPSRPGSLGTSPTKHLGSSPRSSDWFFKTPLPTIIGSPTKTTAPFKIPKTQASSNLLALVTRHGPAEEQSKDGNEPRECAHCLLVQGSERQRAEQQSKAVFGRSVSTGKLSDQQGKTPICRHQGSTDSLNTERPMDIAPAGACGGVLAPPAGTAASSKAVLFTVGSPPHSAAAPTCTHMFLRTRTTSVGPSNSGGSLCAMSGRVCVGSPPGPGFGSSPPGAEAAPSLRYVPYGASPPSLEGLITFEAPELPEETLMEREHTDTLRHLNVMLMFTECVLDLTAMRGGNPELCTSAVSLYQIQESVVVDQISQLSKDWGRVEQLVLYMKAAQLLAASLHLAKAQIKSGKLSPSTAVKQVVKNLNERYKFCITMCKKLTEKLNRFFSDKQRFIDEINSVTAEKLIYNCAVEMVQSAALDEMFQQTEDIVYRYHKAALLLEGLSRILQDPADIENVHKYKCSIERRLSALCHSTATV
To be noted: at 10 µM.

Assay [16] addresses Serine/threonine-protein kinase VRK2 (Homo sapiens) (UniProt Q86Y07). To be noted: at 1 µM.
The target is the same in assay [17]. To be noted: at 10 µM.
In assay [18] the target is BDNF/NT-3 growth factors receptor (Homo sapiens) (UniProt Q16620). Conditions: at 1 µM.
Chain of BDNF/NT-3 growth factors receptor (Homo sapiens) (Q16620 32-822 limits assumed): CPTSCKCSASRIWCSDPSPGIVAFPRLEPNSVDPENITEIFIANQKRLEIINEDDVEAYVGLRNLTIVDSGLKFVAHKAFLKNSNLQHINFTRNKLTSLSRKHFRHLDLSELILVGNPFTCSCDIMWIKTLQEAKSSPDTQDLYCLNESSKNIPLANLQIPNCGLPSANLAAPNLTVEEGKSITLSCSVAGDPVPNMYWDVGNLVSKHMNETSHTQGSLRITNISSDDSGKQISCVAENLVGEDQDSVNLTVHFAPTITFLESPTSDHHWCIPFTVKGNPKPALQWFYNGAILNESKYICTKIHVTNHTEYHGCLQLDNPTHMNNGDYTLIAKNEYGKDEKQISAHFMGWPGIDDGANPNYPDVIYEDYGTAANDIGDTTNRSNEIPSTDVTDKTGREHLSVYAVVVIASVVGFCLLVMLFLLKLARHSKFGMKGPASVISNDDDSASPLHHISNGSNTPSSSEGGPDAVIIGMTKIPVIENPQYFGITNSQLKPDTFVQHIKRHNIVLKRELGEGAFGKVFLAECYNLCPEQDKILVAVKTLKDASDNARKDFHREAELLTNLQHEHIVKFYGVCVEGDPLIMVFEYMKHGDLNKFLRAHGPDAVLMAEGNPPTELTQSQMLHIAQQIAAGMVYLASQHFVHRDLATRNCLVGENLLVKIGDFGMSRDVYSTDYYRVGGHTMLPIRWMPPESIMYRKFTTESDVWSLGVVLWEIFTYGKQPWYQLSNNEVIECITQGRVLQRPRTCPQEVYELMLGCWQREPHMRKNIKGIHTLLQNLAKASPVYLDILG
Assay [19] shares this target. To be noted: at 10 µM.
The target in assay [20] is T6, Serine/threonine-protein kinase ULK2 (Homo sapiens). To be noted: at 1 µM.

Chain of Serine/threonine-protein kinase WNK2 (Homo sapiens) (Q9Y3S1 whole entry): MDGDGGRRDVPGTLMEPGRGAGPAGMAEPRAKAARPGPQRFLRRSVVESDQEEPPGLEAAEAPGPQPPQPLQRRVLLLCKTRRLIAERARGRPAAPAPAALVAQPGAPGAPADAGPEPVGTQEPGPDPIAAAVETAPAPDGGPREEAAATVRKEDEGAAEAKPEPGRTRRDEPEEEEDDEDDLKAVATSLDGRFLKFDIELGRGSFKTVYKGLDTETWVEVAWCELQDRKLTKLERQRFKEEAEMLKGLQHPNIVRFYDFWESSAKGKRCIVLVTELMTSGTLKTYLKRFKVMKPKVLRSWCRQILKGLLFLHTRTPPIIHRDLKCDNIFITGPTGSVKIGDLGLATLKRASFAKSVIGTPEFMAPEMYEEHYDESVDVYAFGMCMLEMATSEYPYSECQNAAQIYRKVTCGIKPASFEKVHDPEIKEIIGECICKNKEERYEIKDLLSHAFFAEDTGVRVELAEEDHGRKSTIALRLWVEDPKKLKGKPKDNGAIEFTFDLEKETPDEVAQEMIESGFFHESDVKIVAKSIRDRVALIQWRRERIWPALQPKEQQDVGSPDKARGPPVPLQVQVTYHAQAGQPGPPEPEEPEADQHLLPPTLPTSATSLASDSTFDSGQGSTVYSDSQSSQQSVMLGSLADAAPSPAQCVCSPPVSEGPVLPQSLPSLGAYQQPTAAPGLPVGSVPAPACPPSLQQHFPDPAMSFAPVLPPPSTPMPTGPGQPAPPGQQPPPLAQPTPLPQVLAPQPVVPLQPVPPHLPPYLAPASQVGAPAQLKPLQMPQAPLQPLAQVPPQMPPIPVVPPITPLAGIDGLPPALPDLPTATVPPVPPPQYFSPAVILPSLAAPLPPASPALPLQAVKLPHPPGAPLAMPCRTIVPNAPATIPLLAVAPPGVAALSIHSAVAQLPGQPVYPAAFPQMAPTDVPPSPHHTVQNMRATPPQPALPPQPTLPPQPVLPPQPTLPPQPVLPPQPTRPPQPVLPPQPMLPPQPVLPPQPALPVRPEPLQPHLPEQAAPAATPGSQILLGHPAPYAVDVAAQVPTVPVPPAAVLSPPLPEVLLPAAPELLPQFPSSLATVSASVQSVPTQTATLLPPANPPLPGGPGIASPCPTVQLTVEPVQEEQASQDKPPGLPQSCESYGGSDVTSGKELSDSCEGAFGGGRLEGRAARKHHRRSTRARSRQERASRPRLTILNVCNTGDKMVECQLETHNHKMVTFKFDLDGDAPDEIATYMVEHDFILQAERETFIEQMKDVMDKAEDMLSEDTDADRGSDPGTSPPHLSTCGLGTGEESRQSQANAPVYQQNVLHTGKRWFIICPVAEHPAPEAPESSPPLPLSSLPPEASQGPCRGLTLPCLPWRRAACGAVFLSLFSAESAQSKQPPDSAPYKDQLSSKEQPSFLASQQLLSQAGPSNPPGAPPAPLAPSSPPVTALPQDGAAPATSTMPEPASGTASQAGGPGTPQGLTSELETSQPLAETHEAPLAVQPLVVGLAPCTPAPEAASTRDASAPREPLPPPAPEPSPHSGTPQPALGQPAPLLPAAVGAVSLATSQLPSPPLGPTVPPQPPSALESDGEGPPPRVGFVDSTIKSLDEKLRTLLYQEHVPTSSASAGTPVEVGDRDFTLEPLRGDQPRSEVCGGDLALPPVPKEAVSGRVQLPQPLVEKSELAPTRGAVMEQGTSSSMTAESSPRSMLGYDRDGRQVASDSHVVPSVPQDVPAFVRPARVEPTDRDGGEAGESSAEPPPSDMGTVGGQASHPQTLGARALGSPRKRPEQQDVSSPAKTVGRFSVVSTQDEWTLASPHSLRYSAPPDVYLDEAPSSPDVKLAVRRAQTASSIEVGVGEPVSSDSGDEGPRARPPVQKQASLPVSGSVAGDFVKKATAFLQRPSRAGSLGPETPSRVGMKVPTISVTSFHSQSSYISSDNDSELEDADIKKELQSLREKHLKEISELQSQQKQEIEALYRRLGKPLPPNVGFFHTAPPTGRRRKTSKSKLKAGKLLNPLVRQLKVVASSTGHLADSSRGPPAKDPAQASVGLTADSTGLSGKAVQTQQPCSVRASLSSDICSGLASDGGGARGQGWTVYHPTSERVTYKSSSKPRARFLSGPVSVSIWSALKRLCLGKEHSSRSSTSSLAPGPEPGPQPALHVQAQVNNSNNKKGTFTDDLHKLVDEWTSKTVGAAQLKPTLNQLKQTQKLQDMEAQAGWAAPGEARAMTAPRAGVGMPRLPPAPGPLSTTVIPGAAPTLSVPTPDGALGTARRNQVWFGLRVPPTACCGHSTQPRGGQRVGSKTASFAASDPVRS
Chain of High affinity nerve growth factor receptor (Homo sapiens) (P04629 33-796 limits assumed): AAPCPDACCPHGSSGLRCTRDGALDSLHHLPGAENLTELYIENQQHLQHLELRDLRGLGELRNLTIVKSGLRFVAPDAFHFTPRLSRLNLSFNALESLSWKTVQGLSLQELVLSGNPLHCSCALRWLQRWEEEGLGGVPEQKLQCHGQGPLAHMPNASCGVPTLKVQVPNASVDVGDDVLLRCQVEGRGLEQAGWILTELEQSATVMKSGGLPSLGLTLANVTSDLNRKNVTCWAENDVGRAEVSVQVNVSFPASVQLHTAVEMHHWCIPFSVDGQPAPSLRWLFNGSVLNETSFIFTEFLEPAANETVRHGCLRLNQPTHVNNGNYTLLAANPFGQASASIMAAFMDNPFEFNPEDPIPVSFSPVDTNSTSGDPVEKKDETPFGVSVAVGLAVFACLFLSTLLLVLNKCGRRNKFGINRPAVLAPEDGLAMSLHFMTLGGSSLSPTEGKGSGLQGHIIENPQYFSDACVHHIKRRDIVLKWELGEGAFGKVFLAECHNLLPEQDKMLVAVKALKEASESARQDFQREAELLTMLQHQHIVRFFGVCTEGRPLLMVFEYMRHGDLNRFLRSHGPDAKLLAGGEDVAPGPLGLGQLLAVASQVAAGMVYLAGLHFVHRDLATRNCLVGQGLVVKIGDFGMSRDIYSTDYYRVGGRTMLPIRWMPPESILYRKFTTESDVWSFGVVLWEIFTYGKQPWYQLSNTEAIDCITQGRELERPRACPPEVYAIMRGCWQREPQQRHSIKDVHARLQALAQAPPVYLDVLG

A word on the residual activity: it is the signal under treatment as a percentage of the control signal. With `CC(C)[C@H](CO)Nc1nc(Nc2cc(N)cc(Cl)c2)c2ncn(C(C)C)c2n1`, the residual activity in assay [1] was determined as 86%; in assay [2], 66%; in assay [3], 90%; in assay [4], 61%; in [5], 13%; in assay [6] it was 100%. The residual activity in assay [7] amounted to 52%; in assay [8], 5%; in assay [9], 0%; in assay [10] it was 63%; in assay [11], 17%; in [12], 41%. Also, the residual activity in assay [13] was 8%; in assay [14], 87% (inactive).
Take `COc1ccc(Cl)cc1NC(=O)Nc1cc(C)nc2ccccc12`: the residual activity in assay [1] came out at 95%; in assay [2] it was 87%; in assay [3], 88%; in [4], 93%; in assay [5] it was 55%; in assay [8], 100%. Also, the residual activity was 60% in assay [9]; 60% in assay [11]; 85% in [15]; 96% in assay [13]; 98% (inactive) in assay [16]; 94% in assay [17].
In the case of `O=C(O)/C=C/c1cc(Br)c(Br)c(Br)c1Br`, the residual activity in assay [1] is 81%; in [2] it was 99%; in assay [3], 102%; in assay [4] it was 94%; in assay [5], 96%; in assay [6], 99%. Moreover, the residual activity came to 89% in assay [7]; 109% in assay [18]; 83% in assay [19]; 94% in assay [10]; 95% in [11]; 109% in [20]. In addition, the residual activity in assay [15] was 107%; in assay [12], 98%; in [13], 93%; in assay [16], 109% (inactive); in assay [17] it was 105%.
For `c1ccc(-c2cnc(Nc3ccc(OCCN4CCCC4)cc3)s2)cc1`, the residual activity in assay [1] is 100%; in assay [2], 78%; in [3], 74%; in [6] it was 114%; in assay [7], 60%; in assay [8], 24%. Also, the residual activity turned out to be 3% in [9]; 45% in assay [18]; 3% in assay [19]; 60% in assay [11]; 59% in assay [20]; 16% in assay [15]. In addition, in assay [14], the residual activity is 123% (inactive).
Turning to `CN(C)S(=O)(=O)c1ccc2c(c1)/C(=C/c1cc3c([nH]1)CCCC3)C(=O)N2`, the residual activity in assay [1] was found to be 91%; in assay [2], 73%; in [4], 86%; in assay [5], 80%; in [6], 45%; in [7], 51%. For the same compound, the residual activity is -2% in assay [8]; -1% in [9]; 4% in [18]; 1% in [19]; 92% in assay [10]; 90% in assay [11]. The residual activity in assay [20] was 38%; in assay [15], 13%; in assay [12] it was 11%; in [13], 6%; in [17], 91%; in assay [14], 94% (inactive).
Consider `CCOC(=O)c1c(C)[nH]c(/C=C2\C(=O)Nc3ccccc32)c1C`, for which the residual activity worked out at 93% in assay [1]; 83% in assay [2]; 97% in assay [3]; 88% in assay [4]; 92% in [5]; 13% in [8]. In addition, the residual activity came out at 32% in [9]; 73% in [18]; 45% in assay [19]; 97% in assay [10]; 91% in assay [11]; 76% in [12]. In assay [13], the residual activity was determined as 70%.
On to `O=C1Nc2ccc(Cl)cc2/C1=C/c1cc(Cl)c(O)c(Cl)c1`, for which the residual activity was 95% in assay [1]; 78% in [2]; 57% in assay [3]; 89% in [4]; 70% in assay [5]; 75% in assay [6]. In addition, the residual activity in assay [7] was 51%; in assay [8] it was -1%; in [9] it was 2%; in assay [18] it was 38%; in [19], 3%; in [10], 93%. For the same compound, the residual activity in assay [11] is 80%; in assay [12] it was 89%; in [13], 47%; in [16] it was 110% (inactive); in [17], 92%.
